# Data as given in PubChem BioAssay.
# Calls of active or inactive are those of the source.
# Columns and labels:
# [1] = biological target: Albumin (Bos taurus) (UniProt P02769); assay: bovine serum albumin binders on microarray, profiling panel, artefact control for SMM control protein annotation, biochemical, small-molecule microarray, Alexa647 label, 635/667 nm fluorescence (AID 1118); conditions: BSA-A647 binding, fluorescence 635 nm, higher = more signal;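 also: score merges 667 nm emission intensity and signal-to-noise per printed compound spot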
# Albumin (Bos taurus), sequence (P02769 whole entry, looked up): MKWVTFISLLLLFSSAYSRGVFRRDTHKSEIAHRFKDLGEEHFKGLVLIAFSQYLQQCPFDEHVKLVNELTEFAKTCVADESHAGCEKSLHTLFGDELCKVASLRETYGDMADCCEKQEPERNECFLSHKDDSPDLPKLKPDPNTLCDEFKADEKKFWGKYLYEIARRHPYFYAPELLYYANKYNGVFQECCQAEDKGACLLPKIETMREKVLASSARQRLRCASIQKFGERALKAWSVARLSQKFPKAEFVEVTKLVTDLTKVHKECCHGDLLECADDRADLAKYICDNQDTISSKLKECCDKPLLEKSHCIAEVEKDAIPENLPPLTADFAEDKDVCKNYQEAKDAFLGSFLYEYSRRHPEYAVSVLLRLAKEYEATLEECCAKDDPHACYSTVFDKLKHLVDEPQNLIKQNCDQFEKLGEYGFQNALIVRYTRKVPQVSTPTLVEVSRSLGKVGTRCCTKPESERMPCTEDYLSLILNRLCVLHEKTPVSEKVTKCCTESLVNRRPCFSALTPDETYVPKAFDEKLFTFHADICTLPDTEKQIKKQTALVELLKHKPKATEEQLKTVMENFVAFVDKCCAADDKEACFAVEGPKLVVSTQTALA
# [2] = small-molecule microarray binders of probe aXIP, primary screen, biochemical, NeuroSMM set, 635/667 nm fluorescence (AID 1119); conditions: higher = more signal, called active from +8 up or from −8 down;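 also: probe is the protein aXip251-270 applied at 1 µg/mL to compound-printed slides; binding of probe to printed compounds measured as 667 nm fluorescence plus signal to noise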
# [3] = small-molecule binders of probe aNOTCH3, primary screen, biochemical, small-molecule microarray, 635/667 nm fluorescence (AID 1120); conditions: higher = more signal;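 also: probe is a biotin-tagged antibody raised against NOTCH3 rather than NOTCH3 protein; score merges spot fluorescence near 667 nm with spot signal to noise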
# [4] = small-molecule binders of probe aNOTCH2, primary screen, biochemical, small-molecule microarray, 635/667 nm fluorescence (AID 1121); conditions: higher = more signal;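 also: score merges feature fluorescence read at 667 nm with its signal to noise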
# [5] = biological target: Carbonic anhydrase 2 (Homo sapiens) (UniProt P00918); assay: CAII small-molecule binders, profiling panel, biochemical, small-molecule microarray, Alexa647-labelled CAII (AID 1122); conditions: CAII-A647 binding fluorescence, higher = more signal
# [6] = COS7 lysate on small-molecule microarray, probe aHis, 635 nm (AID 1123); conditions: COS7 cell lysate, fluorescence, higher = more signal;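 also: z-score combines 667nm fluorescence intensity with signal-to-noise per printed compound spot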
# [7] = compound binding in COS7 lysate, probe aLAP1, primary screen, cell lysate, small-molecule microarray (AID 1124); conditions: probe aLAP1, fluorescence, higher = more signal;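 also: lysate comes from COS7 cells expressing LAP1 and is applied at 0.3 µg/mL; score merges spot fluorescence near 667 nm with signal-to-noise over triplicate slides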
# [8] = tested on: Sam68 (KHDRBS1); assay: Sam68 small-molecule binders, primary screen, biochemical, small-molecule microarray, 635 nm fluorescence (AID 1125); conditions: small-molecule microarray binding, higher = more signal;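 also: score merges 667 nm channel intensity with signal to noise over triplicate slides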
# [9] = tested on: Chordin-like protein 2 (CHRDL2); assay: CHRDL2 small-molecule binders, primary screen, biochemical, small-molecule microarray, 635 nm fluorescence (AID 1126); conditions: small-molecule microarray binding, fluorescence 635 nm; higher = more signal;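 also: printed compound slides probed with Chrdl2 protein at 4 µg/mL for 1 h at 4 C; score merges 667 nm emission intensity with signal to noise over three replicate slides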
# [10] = biological target: Concanavalin-A (Canavalia ensiformis) (UniProt P02866); assay: ConA small-molecule binders, primary screen, artefact control for SMM control protein annotation, biochemical, small-molecule microarray, Alexa647 label, 635 nm (AID 1127); conditions: ConA-A647 binding fluorescence, higher = more signal;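 also: z combines 667 nm emission intensity with signal-to-noise across three replicate slides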
# Concanavalin-A (Canavalia ensiformis), sequence (P02866 whole entry, looked up): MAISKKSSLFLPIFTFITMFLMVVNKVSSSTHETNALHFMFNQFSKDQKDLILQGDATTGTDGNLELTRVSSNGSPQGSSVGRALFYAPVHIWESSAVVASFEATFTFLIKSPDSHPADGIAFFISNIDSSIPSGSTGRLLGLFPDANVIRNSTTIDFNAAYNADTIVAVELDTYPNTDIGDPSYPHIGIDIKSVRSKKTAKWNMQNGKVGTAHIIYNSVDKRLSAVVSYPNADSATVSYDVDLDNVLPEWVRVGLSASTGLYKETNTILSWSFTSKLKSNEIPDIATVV
# [11] = anti-His antibody binders, primary screen, artefact control for SMM control protein annotation, biochemical, small-molecule microarray, 635 nm fluorescence (AID 1128); conditions: anti-His Alexa647 antibody binding, higher = more signal;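 also: score merges feature fluorescence with signal-to-noise for each printed compound spot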
# [12] = tested on: Human papillomavirus type 1a E7 protein (residues 1-88); assay: HPV1a E7 small-molecule binders, primary screen, biochemical, small-molecule microarray, residues 1-88, 635 nm (AID 1129); conditions: small-molecule microarray binding, fluorescence 635 nm; higher = more signal
# [13] = biological target: Focal adhesion kinase 1 (Homo sapiens) (UniProt Q05397); assay: small-molecule microarray binders of FAK, primary screen, biochemical, 635/667 nm fluorescence, BSA, DTT (AID 1130); conditions: PTK2 binding, 635 nm fluorescence, higher = more signal;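 also: composite of spot emission at 667 nm and signal to noise over triplicate slides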
# Focal adhesion kinase 1 (Homo sapiens), sequence (Q05397 whole entry, looked up): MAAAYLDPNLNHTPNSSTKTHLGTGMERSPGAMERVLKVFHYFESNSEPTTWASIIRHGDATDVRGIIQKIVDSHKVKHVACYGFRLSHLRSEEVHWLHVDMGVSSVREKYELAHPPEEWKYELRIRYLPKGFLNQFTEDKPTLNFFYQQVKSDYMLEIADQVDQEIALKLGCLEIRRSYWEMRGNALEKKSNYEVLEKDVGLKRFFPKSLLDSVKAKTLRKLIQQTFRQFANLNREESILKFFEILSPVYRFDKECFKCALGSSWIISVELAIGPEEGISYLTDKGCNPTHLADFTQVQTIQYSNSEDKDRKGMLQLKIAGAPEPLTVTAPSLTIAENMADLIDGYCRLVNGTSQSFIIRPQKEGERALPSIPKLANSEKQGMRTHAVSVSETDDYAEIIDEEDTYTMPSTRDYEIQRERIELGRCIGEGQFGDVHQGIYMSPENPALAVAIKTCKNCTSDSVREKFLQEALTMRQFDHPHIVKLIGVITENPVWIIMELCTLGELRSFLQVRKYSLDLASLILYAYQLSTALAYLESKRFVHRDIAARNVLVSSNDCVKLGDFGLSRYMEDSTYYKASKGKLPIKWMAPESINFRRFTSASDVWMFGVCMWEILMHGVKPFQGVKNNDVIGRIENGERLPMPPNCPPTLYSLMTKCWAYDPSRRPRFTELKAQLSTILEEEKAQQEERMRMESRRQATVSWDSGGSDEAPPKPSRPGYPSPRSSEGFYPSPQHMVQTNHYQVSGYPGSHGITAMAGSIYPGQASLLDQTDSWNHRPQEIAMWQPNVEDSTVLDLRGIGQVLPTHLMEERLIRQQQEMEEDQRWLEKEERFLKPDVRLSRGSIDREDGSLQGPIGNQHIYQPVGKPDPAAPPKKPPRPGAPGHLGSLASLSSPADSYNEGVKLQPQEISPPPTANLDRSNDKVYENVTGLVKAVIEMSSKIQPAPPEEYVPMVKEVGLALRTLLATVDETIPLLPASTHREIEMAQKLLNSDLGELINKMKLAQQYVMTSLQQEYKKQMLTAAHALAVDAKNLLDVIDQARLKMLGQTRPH
# [14] = tested on: Fibrinogen (Alexa647-labelled); assay: fibrinogen binders on compound microarrays, profiling panel, artefact control for SMM control-protein annotation, biochemical, small-molecule microarray, 635/667 nm fluorescence (AID 1131); conditions: fibrinogen-A647 binding fluorescence, higher = more signal;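 also: z-score merges 667 nm fluorescence with per-spot signal-to-noise over triplicate slides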
# [15] = biological target: Follistatin (Homo sapiens) (UniProt P19883); assay: follistatin binders on small-molecule microarrays, primary screen, biochemical, small-molecule microarray, 635/667 nm fluorescence (AID 1132); conditions: FST binding, 635 nm fluorescence, higher = more signal
# Follistatin (Homo sapiens), sequence (P19883 whole entry, looked up): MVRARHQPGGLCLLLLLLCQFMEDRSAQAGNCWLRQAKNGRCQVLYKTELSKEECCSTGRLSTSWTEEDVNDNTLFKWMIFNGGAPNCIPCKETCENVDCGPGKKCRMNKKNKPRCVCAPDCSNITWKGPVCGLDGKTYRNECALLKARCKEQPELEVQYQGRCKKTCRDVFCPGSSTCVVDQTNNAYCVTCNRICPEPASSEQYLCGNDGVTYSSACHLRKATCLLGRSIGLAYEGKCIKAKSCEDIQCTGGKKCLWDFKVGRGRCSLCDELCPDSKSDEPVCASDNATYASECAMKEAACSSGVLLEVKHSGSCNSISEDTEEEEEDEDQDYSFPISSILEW
# [16] = biological target: Fibroblast growth factor 2 (Homo sapiens) (UniProt P09038); assay: FGF2 binders on small-molecule microarrays, primary screen, biochemical, small-molecule microarray, 635/667 nm fluorescence (AID 1133); conditions: small-molecule microarray binding, FGF2, fluorescence 635/667; higher = more signal
# Fibroblast growth factor 2 (Homo sapiens), sequence (P09038 whole entry, looked up): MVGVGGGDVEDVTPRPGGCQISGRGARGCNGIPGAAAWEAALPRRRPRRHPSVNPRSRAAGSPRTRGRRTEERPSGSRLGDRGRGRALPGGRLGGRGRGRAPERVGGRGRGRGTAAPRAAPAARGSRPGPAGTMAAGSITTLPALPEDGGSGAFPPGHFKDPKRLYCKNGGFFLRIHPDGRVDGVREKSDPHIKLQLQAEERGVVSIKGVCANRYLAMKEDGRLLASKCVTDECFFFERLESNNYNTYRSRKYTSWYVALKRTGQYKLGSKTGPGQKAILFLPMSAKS
# [17] = mitochondrial membrane potential change in A549 cells, profiling panel, cell-based, JC-1 fluorescence, basal, 24 h, 100 nL (AID 1138); conditions: higher = more signal;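 also: A549 lung adenocarcinoma cells under basal conditions with no added stimulus; test concentration not given here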
# [18] = tested on: Lefty1; assay: Lefty1 binders on small-molecule microarrays, primary screen, biochemical, small-molecule microarray, 635/667 nm fluorescence (AID 1139); conditions: small-molecule microarray binding, fluorescence 635/667; higher = more signal
# [19] = tested on: wheat germ agglutinin (Triticum aestivum), Alexa647-labelled; assay: wheat germ agglutinin binders on compound microarrays, profiling panel, artefact control for SMM control-protein annotation, biochemical, small-molecule microarray, 635/667 nm fluorescence (AID 1140); conditions: WGA-A647 binding, 635 nm fluorescence, higher = more signal;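 also: score merges 667 nm feature emission with signal to noise over triplicate slides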
# [20] = biological target: Luciferin 4-monooxygenase (Photinus pyralis) (UniProt P08659); assay: firefly luciferase enzyme inhibitors, primary screen, biochemical, luminescence, purified enzyme, 2006 set (AID 1141); conditions: SteadyGlo luminescence, 30 min, higher = more signal, called active from +8 up or from −8 down;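 also: cell-free assay with purified firefly luciferase at 100 ng per well in PBS; test concentration not given here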
# Luciferin 4-monooxygenase (Photinus pyralis), sequence (P08659 whole entry, looked up): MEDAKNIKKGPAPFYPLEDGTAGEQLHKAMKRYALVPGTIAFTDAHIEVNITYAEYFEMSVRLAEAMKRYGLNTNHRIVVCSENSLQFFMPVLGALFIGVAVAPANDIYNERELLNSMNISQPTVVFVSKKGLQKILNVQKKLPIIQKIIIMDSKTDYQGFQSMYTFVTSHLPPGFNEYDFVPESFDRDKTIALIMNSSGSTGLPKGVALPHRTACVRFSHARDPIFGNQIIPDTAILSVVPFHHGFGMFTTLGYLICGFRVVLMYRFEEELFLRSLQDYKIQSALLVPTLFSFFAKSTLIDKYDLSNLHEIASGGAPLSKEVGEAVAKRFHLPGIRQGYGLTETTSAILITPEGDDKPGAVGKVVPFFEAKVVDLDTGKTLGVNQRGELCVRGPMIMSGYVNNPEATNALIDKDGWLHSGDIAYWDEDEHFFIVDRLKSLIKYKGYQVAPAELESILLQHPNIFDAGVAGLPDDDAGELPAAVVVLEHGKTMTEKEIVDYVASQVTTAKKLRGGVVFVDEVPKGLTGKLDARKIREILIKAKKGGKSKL
SMILES,composite z-score [1],composite Z-score [2],composite z-score [3],composite z-score [4],composite z-score [5],composite z-score [6],composite z-score [7],composite z-score [8],composite z-score [9],composite z-score [10],composite z-score [11],composite z-score [12],composite z-score [13],composite z-score [14],composite z-score [15],composite z-score [16],z-score [17],composite z-score [18],composite z-score [19],z-score [20]
COc1ccc(/C=C/C(=O)c2cccc(OCC(=O)OC(C)(C)C)c2)cc1,0.396,-0.0202 (inactive),-0.176,-0.133,-0.0082,0.872,0.651,1.02,-0.55,0.4,0.0179,0.67,0.168,0.158,-0.708,-0.453,1.57,-0.51,0.248,-2.64 (inactive)
CCCNC(=O)[C@@]1(Sc2ccc(C)cc2)CC(=O)N(Cc2cc(C(F)(F)F)cc(C(F)(F)F)c2)[C@@H]1c1ccc(CO)cc1I,0.502,0.414 (inactive),-0.125,0.0042,0.883,0.918,0.349,0.354,-0.605,-0.12,-0.187,-0.574,-0.101,-0.0242,-0.0247,-1.22,-0.283,-0.487,-0.405,-0.839 (inactive)
COCCOC(=O)N1C(=O)[C@@]2(c3cc(C#CC4(O)CCCCCC4)ccc31)[C@H](c1ccc(O)cc1)N1[C@H](c3ccccc3)[C@H](c3ccccc3)OC(=O)[C@H]1[C@@H]2C(N)=O,0.93,-0.108 (inactive),0.0196,-0.044,0.704,1.81,1.34,1.33,-0.485,0.641,1.53,0.745,1.36,-0.173,0.419,0.308,0.446,0.462,0.706,-1.37 (inactive)
COc1ccc([Si](C)(C)[C@H]2[C@H](CCO)O[C@@]3(C(=O)N(Cc4ccc(N5C(=O)c6cccc7cccc5c67)cc4)c4ccccc43)[C@@H]2C)cc1,0.258,0.466 (inactive),-0.214,-0.123,0.346,0.249,0.0741,-0.465,-1.06,0.609,0.21,-0.141,-0.266,0.193,-0.771,-0.611,1.9,-0.255,0.796,-0.558 (inactive)
CC(=O)OC(C/C=C\B1OC(C)(C)C(C)(C)O1)c1ccccc1 (stereo not given),-0.274,-0.806 (inactive),-0.146,-0.166,-0.411,-0.279,-0.0949,0.0684,1.09,-0.923,-0.0541,-0.373,-0.379,0.221,0.0255,-0.377,1.45,-0.0863,-0.405,-1.54 (inactive)
CCCCCN1CC=CC23O[C@@H]4/C=C\CCC(C)OC(=O)C4[C@H]2C(=O)N(CCO)[C@@H]3C1=O (stereo not given in full),-1.09,0.547 (inactive),-0.28,-0.172,0.905,0.663,0.0877,-0.106,-1.79,-0.773,1.31,-0.85,-0.081,-2.44,-0.869,-1.2,0.33,-0.853,-0.564,-0.967 (inactive)
CC(C)(C)OC(=O)CC[C@]1(C(=O)NCc2ccccc2)N=C(c2ccc(OCCCO)cc2)O[C@H]1c1ccccc1N=[N+]=[N-],1,-0.286 (inactive),0.197,0.0272,0.498,2.97,0.521,1.34,-0.0443,1.16,2.59,1.25,0.245,1.01,1.42,1.3,0.566,0.459,1.42,-9.8 (active)
CC(C)C[C@@H]1NC(=O)[C@@]23C(=O)N[C@@H](Cc4ccccc4)C2[C@H](C)[C@@]2(C)O[C@H]2C3/C=C/C/C=C\CNC(=O)[C@H](Cc2ccccc2)NC1=O (stereo not given in full),0.533,0.376 (inactive),-0.0881,-0.128,0.848,0.138,0.379,0.456,-0.0794,0.313,2.15,0.284,-0.0582,0.894,0.515,0.31,1.22,0.321,0.994,-0.755 (inactive)
CCOC(=O)C[C@H]1[C@H](OC(=O)c2cc3ccccc3oc2=O)[C@@H](NC(=O)c2ccccc2)c2cc(OCCCO)ccc2N1C(=O)Cc1ccc(OC)cc1,-0.0029,-0.0478 (inactive),0.0488,-0.0578,0.467,0.257,0.324,0.382,0.357,0.773,-0.657,0.345,0.5,0.465,0.856,0.948,-0.42,0.584,0.247,-0.243 (inactive)
COC(=O)C(CC#Cc1ccc2c(c1)[C@]1(C(=O)N2)[C@H](c2ccccc2OCCO)N2[C@H](c3ccccc3)[C@H](c3ccccc3)OC(=O)[C@H]2[C@@H]1C(=O)N1CCCCCCC1)C(=O)OC,-0.314,8.74 (active),2.02,1.1,1.03,4.9,1.41,1.33,1.66,0.773,0.925,1.35,4.83,0.0834,1.56,-0.0426,0.547,1.73,1.66,-1.08 (inactive)
